From ChEMBL document CHEMBL4513216, “Probing the Open Global Health Chemical Diversity Library for Multistage-Active Starting Points for Next-Generation Antimalarials” (ACS Infect Dis, 2020)
Among all 69,000 compounds or so, about 8,600 (12%) showed an effect of 50% or more. This is one part of a sample in which strong results are shown more often than they occur.

The compounds below were run on Plasmodium berghei (assay: Screen against P. berghei liver stage (PbLuc), transformed with Luciferase, at 10uM). Settings: tested at 10 uM.
Type: functional, HepG2
Compound Cc1cncc(C2CCCN2CC(N)=O)n1 (stereo not given) has an INHIBITION of 35%.
Work on COc1nc(C)c(C(=O)NCc2cc(N3CCOCC3)ncn2)s1 yielded an INHIBITION of 34%.
Work on CN(Cc1ccccc1)C(=O)c1nc(S(C)(=O)=O)n2ccccc12 yielded an INHIBITION of 52%.
With Cn1ccc(C(=O)NCc2ccc(CN3CCCC3)cc2)cc1=O the INHIBITION was -2.19%.
CCn1ncc(CN2CCC(O)(Cn3ccc4ncccc43)CC2)c1C gave an INHIBITION of 19.6%.
CCS(=O)(=O)N1CCC2(CC(=O)N(c3cnn(C)c3)C2)C1 (stereo not given) showed an INHIBITION of -13.7%.
CO[C@H]1CN(C(C)C)C[C@@H]1NC(=O)Nc1ccc(C(F)(F)F)cc1 was tested, and the INHIBITION was 40.3%.
CN(C)C(=O)NC1COC2(CCN(Cc3ccccc3)CC2)C1 (stereo not given) was tested, and the INHIBITION was 37.5%.
With Cn1c(C2CC2)nc2c1CCN(CC(=O)Nc1ccncc1)C2 the INHIBITION was -31.5%.
CCCn1ncc(C(=O)N2CCN(C3CCCC3)CC2)c1C gave an INHIBITION of -39.2%.
In the case of CCN(C(=O)C1CC1)C(c1cccnc1)c1ccc2c(c1)CCO2 (stereo not given), the INHIBITION is reported as 21.8%.
With COc1ccc(Cl)cc1C(=O)N(C)Cc1cc(C)on1 the INHIBITION was -4.16%.
Compound O=C(Nc1cnccn1)[C@@H]1C[C@H]2OCC[C@H]2N(c2ncc(F)cn2)C1 has an INHIBITION of 0.923%.
In the case of COCCN1CC(O)CN(C(=O)c2cccc(C(F)(F)F)c2)CC1=O (stereo not given), the INHIBITION is reported as 13.1%.
CN(Cc1cnn(-c2ccccc2)n1)C1CCCN(c2cccnn2)C1 (stereo not given) was tested, and the INHIBITION was -19.4%.
Compound Cc1nn(C)cc1C1CC(=O)Nc2c1cnn2C(C)C (stereo not given) has an INHIBITION of 48.4%.
With CC(C(=O)N1CCN(C)CC1)n1cc(Br)cn1 (stereo not given) the INHIBITION was 21.7%.
O=C(Cc1ccn[nH]1)Nc1cncc(Br)c1O showed an INHIBITION of 22.6%.
CC(C)(C)c1nc(CN2CCC(c3nc4cc(Cl)ccc4o3)CC2)no1 gave an INHIBITION of 56.9%.
COCCOC1CCN(C(=O)NCc2coc3ccccc23)CC1 gave an INHIBITION of 46.1%.
For O=C(NCCNC1CCN(c2nccs2)CC1)c1cccs1, the INHIBITION was 55.1%.
In the case of CC(C)N1CCc2c(c(COc3cncnc3)nn2CC2CC2)C1, the INHIBITION is reported as 2.4%.
COc1ccc(CNC(=O)NCCc2nc(C)c(C)s2)cn1 was tested, and the INHIBITION was 31.2%.
For Cc1cccc(CN2CCc3c(CNC(=O)CC#N)nn(C)c3C2)n1, the INHIBITION was 44.2%.
N#Cc1c(Cl)nsc1NCCN1CCOCC1 gave an INHIBITION of 39.9%.
O=C(N[C@@H]1c2ccccc2C[C@@H]1O)C1CCN(Cc2ccco2)CC1 was tested, and the INHIBITION was 48.4%.
Cc1cnc2n(c1=O)CC(C(=O)NCc1ccccc1Cl)CS2 (stereo not given) showed an INHIBITION of 65.9%.
Compound CCc1c(C)nn(CCNC(=O)c2cc(C3CC3)n[nH]2)c1C has an INHIBITION of -40.7%.
Compound CCN(CC)C(=O)Cn1cc(C(=O)NCCCc2scnc2C)nn1 has an INHIBITION of 56.3%.
In the case of Cc1ccc(N2CC3(CCN(c4nccs4)C3)C2)nn1, the INHIBITION is reported as 58.5%.
O=C(Cn1ccnc1)N1C[C@@H]2CC[C@H](Oc3ccccc3Cl)[C@@H]2C1 gave an INHIBITION of 53.5%.
N#Cc1cnn(-c2ccc(C(=O)Nc3ccccn3)cc2)c1N was tested, and the INHIBITION was 28.7%.
With CCCn1ccnc1CN1CCCC1c1cccc(-n2ccnc2)n1 (stereo not given) the INHIBITION was 42.4%.
Cc1cccc(CNC(Cc2ccsc2)c2nccs2)n1 (stereo not given) gave an INHIBITION of -24.4%.
With Cn1ncc2c(N3CC(N4CCCCC4)C3)nc(-c3ccncc3)nc21 the INHIBITION was 22.6%.
CCOC(C)C(=O)N(C)C1CCN(c2ccc(OC)cc2)CC1 (stereo not given) gave an INHIBITION of 33.4%.
In the case of Cc1ccc(-n2ncc(C(=O)N3CCCC3c3cnn(C)c3)c2C)cc1 (stereo not given), the INHIBITION is reported as 2.3%.
With CC(C)c1cc(C(=O)N2CCc3ccccc3C2C(=O)O)nn1C (stereo not given) the INHIBITION was -28%.
With CCOc1cc(CNc2cc(-c3nc(C)no3)ccn2)ccc1OC the INHIBITION was 1.84%.
With O=C(c1ccccc1F)N1C[C@@H]2COC[C@]2(COCc2cccnc2)C1 the INHIBITION was 10%.
With CC(=O)c1cccc(NC(=O)CN2CCCCC2C2OCCO2)c1 (stereo not given) the INHIBITION was 1.81%.
Work on O=c1c(=CS(=O)(=O)Nc2ccccc2)[nH]c(=O)n2cccc12 yielded an INHIBITION of -63.5%.
With Cc1cccc(-c2nnn3c2COC(CNCc2nccs2)C3)c1 (stereo not given) the INHIBITION was -10.2%.
Compound c1cncc(N2CCOCC3(CN(Cc4cccs4)CCO3)C2)c1 (stereo not given) has an INHIBITION of 53.2%.
Compound COc1cn(CC(=O)N2CCC(c3ccccc3)CC2)c(C)cc1=O has an INHIBITION of 12.4%.
With Cn1ncc(C(=O)N2CCOCC2)c1Cl the INHIBITION was 0.57%.
Compound Cc1nc(COC[C@@H]2CCC[C@@]23CNCCO3)cs1 has an INHIBITION of 48.9%.
For CCOC(C)c1noc(CN2CCN(Cc3ccno3)CC2)n1 (stereo not given), the INHIBITION was 33.4%.
Work on COCCN(C)C[C@@H]1CN(C(=O)c2ccc(OC)c(F)c2)C[C@@H]1CO yielded an INHIBITION of 0.29%.
Cc1nc(N)nc(C)c1Cc1nc(C2CC2)n[nH]1 was tested, and the INHIBITION was 32.3%.
O=C(c1ccccn1)N1C[C@@H](OCc2cccnc2)[C@H]2OCCC[C@@H]21 was tested, and the INHIBITION was -21.1%.
CC(C)NC(=O)CC(C)NCc1ccc(F)cc1Cl (stereo not given) showed an INHIBITION of 53.6%.
In the case of COc1cc2c(nn1)CCN(Cc1nnc(Cc3ccccc3)o1)C2, the INHIBITION is reported as 88.5%.
In the case of CCC(Nc1ccc(Oc2ccccc2OC)cc1)C(N)=O (stereo not given), the INHIBITION is reported as -34.1%.
In the case of CC(C)c1cc(C(=O)N2C[C@@H]3CC[C@H]2CN(Cc2cccnc2)C3)no1, the INHIBITION is reported as 2.02%.
Cc1ccc(C)c2c1NC(=O)C2CC(=O)O (stereo not given) showed an INHIBITION of -95.1%.
Compound CCCc1nc(N2CC[C@@H](c3ccc4ccccc4c3)[C@H](O)C2)no1 has an INHIBITION of 36.7%.
CC(C)(C)CCN1CCC(c2nnc(Cn3cccn3)n2C2CC2)CC1 was tested, and the INHIBITION was 32.2%.
Cc1cc(C)c(CNC(=O)NCc2ccc3c(c2)OCCO3)c(=O)[nH]1 gave an INHIBITION of -54.6%.
Work on Cc1ncsc1C(=O)OCCN1CCCc2ccccc21 yielded an INHIBITION of 41.3%.
In the case of CCS(=O)(=O)N1CC[C@H]2OCC[C@@]2(c2nnc(C)o2)C1, the INHIBITION is reported as 34.6%.
CCc1cccc(OCCn2cccc(C#N)c2=O)c1 gave an INHIBITION of 68.3%.
Compound CC(C)C(=O)NC1CCCN(C(=O)c2ccc(O)c(Cl)c2)C1 (stereo not given) has an INHIBITION of 66.2%.
CC(C)(N)C(=O)N1CCC(c2nccnc2Oc2cccc(F)c2)CC1 was tested, and the INHIBITION was 56%.
Cc1nnc(N2CCCC3(CN(Cc4nccs4)CCO3)C2)o1 (stereo not given) was tested, and the INHIBITION was 8.67%.
Cn1nnnc1SC1CCCN(c2ccccc2Cl)C1=O (stereo not given) showed an INHIBITION of -40%.
Work on CCC[C@H]1CN(S(=O)(=O)c2cc(C)ccc2F)C[C@@H]1N yielded an INHIBITION of 44.2%.
With CCn1cc(CN2CCc3nc(N4CCOCC4)nc(O)c3CC2)cn1 the INHIBITION was 29.6%.
With CC(C)CN(C(=O)Nc1cccc(C(=O)N(C)C)c1)C1CC1 the INHIBITION was 38.5%.
Cn1ccnc1S(=O)(=O)C(C(=O)N1CCCCC1)c1ccccc1 (stereo not given) was tested, and the INHIBITION was 28.1%.
In the case of CN1CCC(CCNC(=O)c2ccc(N(C)S(C)(=O)=O)cc2Cl)CC1, the INHIBITION is reported as 8.47%.
For CC(C)c1nccn1C1CCCN(C(=O)c2ccc3nncn3c2)C1 (stereo not given), the INHIBITION was 36.1%.
Work on O=C1CC2(CCN(Cc3ccoc3)C2)CN1c1ccc2c(c1)OCO2 (stereo not given) yielded an INHIBITION of 60.3%.
Compound Cc1nc(Nc2nnc(C)s2)cc(C2CCCN2C(C)C)n1 (stereo not given) has an INHIBITION of -15.3%.
For CCS(=O)(=O)N(C)C1CCN(C(=O)c2cccc(Cl)c2)CC1, the INHIBITION was 61.8%.
CCc1csc(NC(=O)Nc2c(C)n[nH]c2C)n1 gave an INHIBITION of -1.79%.
With Cc1cc2c(N)nc(=O)n(CC(=O)Nc3ccccc3)c2s1 the INHIBITION was 1.45%.
In the case of CN(Cc1cccc(C#N)c1)C(=O)C1CC(c2cccc(F)c2)=NO1 (stereo not given), the INHIBITION is reported as 8.38%.
With NC(=O)[C@@H]1Cc2ccccc2N1C(=O)C1CC(c2ccccc2)=NO1 (stereo not given in full) the INHIBITION was -13.6%.
NC1CC(C(F)(F)F)=NC=C1c1ccc(Cl)cc1 (stereo not given) gave an INHIBITION of 59%.
For c1coc(CN2CCC3(CCOCC3COCC3CC3)CC2)c1 (stereo not given), the INHIBITION was 18.6%.
In the case of COCCC(=O)N1CCC2(CC1)CC(c1ccccc1)CN(C1CC1)C2 (stereo not given), the INHIBITION is reported as 14%.
O=C(CCC1CCCC1)N1C[C@@H]2CC[C@H]1CN(Cc1ccncc1)C2 was tested, and the INHIBITION was 27.6%.
In the case of O=C(CC1CCCC1)NCCn1ccc(-c2ccncc2)n1, the INHIBITION is reported as 36.3%.
In the case of CC(C1CCN(Cc2c(Cl)ccc(O)c2Cl)CC1)N1CCN(C)CC1 (stereo not given), the INHIBITION is reported as 21.145%.
CN1CCCC(C(=O)N2CCC(Oc3ccccn3)CC2)C1 (stereo not given) showed an INHIBITION of 25.3%.
In the case of Cc1cc(C)n(C2CN(c3ncnc4c3CCNCC4)C2)n1, the INHIBITION is reported as 40.5%.
Work on Cc1ccsc1CN(CCN(C)C)C(=O)c1ccccc1C#N yielded an INHIBITION of 14.6%.
Work on Cc1ncsc1CN1C[C@@H]2COC[C@]2(C(=O)NCC2CC2)C1 yielded an INHIBITION of 39.2%.
With CCN1CCC2(CC1)CN(C(=O)c1cccnc1)c1ccc(Cl)cc12 the INHIBITION was 60.2%.
CN(C)c1ncnc2c1CCN(CC1CCOCC1)CC2 gave an INHIBITION of 64.9%.
Work on CCCNC(=O)CCNc1cncc(-n2nc(C)cc2C)n1 yielded an INHIBITION of -2.03%.
With COc1ccc(C(=O)N2CCN(CCO)CC2)c(F)c1 the INHIBITION was -61.4%.
Cn1cc(N2CC3(CCN(CC4CC4)C3)CC2=O)cn1 (stereo not given) showed an INHIBITION of 15.3%.
O=C(O)C(c1ccc(Cl)c(F)c1)N1CCN(Cc2ccccn2)CC1 (stereo not given) showed an INHIBITION of 52.1%.
For COCCC1CCCCN1C(=O)c1coc(COc2ccccc2F)n1 (stereo not given), the INHIBITION was 29.735%.
Compound COc1c(C)cnc(CN2CCC(N(C)C(=O)C3CC3)CC2)c1C has an INHIBITION of -2.19%.
With O=C(N[C@H]1CCCC[C@@H]1O)c1ccc2nc(-c3ccccc3)[nH]c2c1 the INHIBITION was -85.3%.
For O=c1cc2c(nn1CN1CCN(c3ccc(F)cc3)CC1)CCC2, the INHIBITION was -6.53%.
CN(C)c1ncc(-c2cc(C(=O)N3CCCC3)n(CC3CC3)c2)cn1 was tested, and the INHIBITION was 3.58%.
Cc1ccc(C(=O)N2CCN(CCc3ccccc3)CC2)c(=O)[nH]1 was tested, and the INHIBITION was -6.45%.
For Cc1cnn(CC2CN(Cc3cccc(OC(C)C)c3)CCO2)c1 (stereo not given), the INHIBITION was 70.3%.
In the case of NC1CCCc2c1cnn2-c1cc(F)cc(F)c1 (stereo not given), the INHIBITION is reported as -19.1%.
COc1ccccc1C1CNC(=O)c2nc(-c3nccn3C)[nH]c2C1 (stereo not given) was tested, and the INHIBITION was 55.7%.
With Cn1cccc1C(=O)N1CCC2(CC1)COC(COc1ccccn1)C2 (stereo not given) the INHIBITION was -8.19%.
